Screening data from PubChem BioAssay.
Sampled rows, rich in hits. Any-hit rate of the full collection: about 2.6%.
AmpC inh det = blocks E. coli AmpC beta-lactamase in presence of detergent. purified AmpC, nitrocefin hydrolysis with detergent. 71,000 tested, 0.09% active. P00811. Potency, µM (top dose mostly 28.7 µM), for the others: at the top dose activity change, negative = inhibition; active = well fitted curve in the direction sought with a large enough effect; inconclusive = small, poorly fitted or top-dose-only effect; note: % is set by controls: 0 for no effect and ±100 for the full control effect
Target sequence (P00811 whole entry, looked up): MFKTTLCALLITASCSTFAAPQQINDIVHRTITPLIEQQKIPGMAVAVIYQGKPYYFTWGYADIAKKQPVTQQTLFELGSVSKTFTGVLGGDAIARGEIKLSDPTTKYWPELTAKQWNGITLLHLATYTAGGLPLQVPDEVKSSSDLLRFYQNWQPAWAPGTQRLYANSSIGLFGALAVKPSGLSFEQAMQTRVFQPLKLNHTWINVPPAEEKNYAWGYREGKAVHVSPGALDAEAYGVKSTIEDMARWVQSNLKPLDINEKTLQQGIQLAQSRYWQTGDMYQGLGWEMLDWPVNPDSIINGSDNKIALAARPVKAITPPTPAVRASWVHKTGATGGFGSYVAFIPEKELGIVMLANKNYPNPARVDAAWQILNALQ
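E. coli AmpC (5.3 nM) in 20 mM phosphate pH 7.0 with 0.01% Triton X-100, preincubated 15 min RT with compound; nitrocefin (2 uL of 800 uM stock) hydrolysis followed by 480 nm absorbance every 20 s over 4 min.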
SmPrx2 inh = inhibitors of Schistosoma mansoni peroxiredoxin 2. S. mansoni Prx2 activity coupled to TGR/GSH (TGR is thioredoxin glutathione reductase), NADPH fluorescence loss, qHTS. Potency, µM. 65,000 tested, 0.07% active. AID 448
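Purified S. mansoni TGR and Prx2 in pH 7.4 phosphate buffer with EDTA and Tween-20 were preincubated with compounds for 15 min. Further NADPH/GSH was added, then a 2.5 mM H2O2 aliquot initiated turnover, followed kinetically by NADPH fluorescence.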
LT uptake inh = inhibitors of anthrax lethal toxin internalization; 70,000 tested, 0.67% active; Cells, anthrax lethal toxin internalization, FRET ratio (460/530); Potency, µM (highest dose often 40 µM), inactives show at the highest dose activity change, negative = inhibition, usual class: inhibitors; AID 912; note: % is set by controls: 0 for no effect and ±100 for the full control effect; nearly all actives have a fitted effect of over 50% in size
AmpC inh no det = inhibitors of E. coli AmpC beta-lactamase without detergent; P00811; AmpC nitrocefin hydrolysis, absorbance 480 nm, no detergent; Potency, µM (doses to about 28.7 µM), inactives show top-dose activity change, negative = inhibition; 71,000 tested, 1.8% active; note: % of control where 0% means no effect
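Enzyme, pH 7.0 phosphate. Compound titrations were pre-incubated with AmpC for 15 min at room temperature before nitrocefin (stock 800 uM) addition; product formation was recorded at 480 nm every 20 s for 4 min.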
An asterisk follows results filed as active; ? = inconclusive; . = no result given; [ ] = remark or other dose. Unless noted, calls come from the whole dose curve. Potency is the fitted concentration of half-maximal effect.

SMILES	AmpC inh det	SmPrx2 inh	LT uptake inh	AmpC inh no det
N[C@@H](Cc1[nH]nc2ccccc12)C(=O)O	-3%[5.75 µM]	>57	-9%[8 µM]	-18%[5.75 µM]
Cc1nc2ccc(S(=O)(=O)NC(C(=O)N3CCC(C)CC3)C(C)C)cc2s1 (configuration not stated)	23%	>57	-11%	4µM*[single pt active]
COc1cccc(NC(=O)n2nc(N)cc2-c2ccc(Cl)cc2)c1	10%	>57	?	4µM*[single pt active]
CN(CC(CC(=O)Nc1nncs1)c1ccccc1)S(=O)(=O)c1ccccc1 (configuration not stated)	9%	>57	5%	4µM*[single pt active]
c1ccc(-c2nnc3sc(CN4CCC5(CC4)OCCO5)cn23)cc1	-4%	>57	8%	5%
COc1ccc(S(=O)(=O)Cc2ccc(C(=O)NCc3cccs3)o2)cc1	8%	>57	-11%	4µM*[single pt active]
COc1cc(OC)c(NC2c3ccccc3C(=O)N2c2cc(C)ccn2)cc1Cl (configuration not stated)	9%	>57	-10%	82%
COc1ccc(C2CC(c3ccco3)n3ncnc3N2)cc1 (configuration not stated)	8%	>57	-10%	2.5µM*[single pt active]
Cc1ccccc1NC(=O)CSc1nc(N)c(C#N)c(-c2cccs2)c1C#N	3%	>57	-12%	10µM*
Cc1ccc(NC(=O)c2cc(C)on2)cc1	2%	>57	-25%	-14%
CC1CCN(C(=O)CSc2nnc(Cn3c(=O)sc4ccccc43)n2C)CC1	16%	>57	2%	?
COc1ccc2c(c1)[n+]([O-])c(/C(C)=N/NC(N)=S)c(C)[n+]2[O-]	-2%[5.75 µM]	>57	0%[8 µM]	2%[5.75 µM]
CCc1cc(=O)oc2cc(C)c3c(C)coc3c12	-4%	>57	-16%	-8%
c1ccc(CCNc2ccc3nncn3n2)cc1	12%	>57	-13%	3.2µM*[single pt active]
CC1=C(C(=O)N(C)C)C(c2ccc(Cl)c(Cl)c2)NC(=O)N1 (configuration not stated)	-5%	>57	?	8%
O=C(c1cnn2ccccc12)N1CCCc2ccccc21	9%	>57	11%	4µM*[single pt active]
CCNc1sc(C(=O)c2cccs2)c(N)c1-c1nc2ccccc2s1	9%	>57	?	0.02µM*
CNc1sc(C(=O)c2cccs2)c(N)c1-c1nc2ccccc2s1	-2%	>57	?	13µM*[single pt active]
CC(=O)O[C@]12CC[N@+]3(C)CCCC[C@@H]3[C-]1Nc1ccccc12	-1%[5.75 µM]	>57	-9%[8 µM]	-3%[5.75 µM]
CC(C)[C@]1(Cl)CC[C@@H]2[C@]3(C)CCC[C@@](C)(C(=O)O)[C@H]3C[C@H](Cl)[C@@]2(Cl)[C@H]1Cl	8%[5.75 µM]	>57	-20%[8 µM]	2%[5.75 µM]
COc1ccc(O)c(-c2cc(-c3cccc(Br)c3)n[nH]2)c1	17%	.	?	-20%
Cc1ccc(-c2nc(NC(=O)CSc3nnc(C)s3)ns2)cc1	11%	>57	-12%	4µM*[single pt active]
N[C@@H]1CCc2cc(O)c(O)cc2C1	-1%	>57	?	-10%
COc1ccc(NC(=O)NCCCN2CCN(c3cc(C)ccc3C)CC2)cc1	12%	>57	?	4µM*[single pt active]
OC[C@@H]1O[C@@H](n2cnc3cncnc32)[C@@H](O)[C@H]1O	-4%	>57	-1%	3%
SMILES	AmpC inh det	SmPrx2 inh	LT uptake inh	AmpC inh no det
Cc1ccc(C2CC(=O)N3CN(c4ccc(Br)cc4)CSC3=C2C#N)o1 (configuration not stated)	-6%	>57	?	13µM*[single pt active]
Cn1c(=O)n2n(c1=O)[C@H]1[C@H](O)[C@H]3O[C@@H]3/C(=N/OC[C@@H](O)COCc3ccco3)[C@@H]1CC2	.	.	-3%[8 µM]	.
CN1CCc2c(sc3c2C(=O)NC(c2cccc(OC(=O)c4cccs4)c2)N3)C1 (configuration not stated)	12%	>57	?	3.2µM*[single pt active]
CN(Cc1ccco1)C(=O)C(Cc1ccccc1)NS(=O)(=O)c1ccc2c(c1)CCC(=O)N2 (configuration not stated)	17%	>57	2%	4µM*[single pt active]
S=C(Nc1ccccc1)Nc1ccccc1C#Cc1ccccc1	0%	>11	?	5µM*
N[C@H](CCCC(=O)O)C(=O)O	-3%	>57	-4%	-2%
CN(C1CCCCC1)S(=O)(=O)c1ccc2c(c1)c(=O)c(C(=O)NCCN1CCCC1)cn2C	10%	>57	10µM*	91%
